According to PubChem BioAssay AID1159580 (chemical genetic matrix, 2015):
Where “and” joins values, the source holds several entries; their conditions need not be identical. Equal entries are not always repeated. The whole screen tested about 5,500 compounds, of which about 2,000 (36%) were called active. Roughly 18% stayed inconclusive and do not appear here. Rule as the data show it: active = normalized growth mostly below about 0.91 (no sharp cut-off); inconclusive = no clear call, values can overlap the other calls; inactive = mostly above about 0.92. The list shows a part of the results.

Test: chemical genetic growth profiling, strain panel (AID 1159580);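 also: tested at 20 µM; growth read once vehicle control cultures reached saturation at 30 °C; 1 = growth at the plate median or of vehicle wells; lower values mean less growth of the strain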
Conditions: S. cerevisiae deletion strains, growth OD

Measured: normalized growth

CS(=O)(=O)Nc1ccc([N+](=O)[O-])cc1Oc1ccccc1
inactive: locus YAL013W, strain DEP1, active compounds read low 0.986 and 1 | locus YAL021C, strain ccr4, active compounds read low 0.991 | locus YAL026C, strain drs2, active compounds read low 0.991 | locus YAL030W, strain snc1, active compounds read low 1 | locus YAL040C, strain CLN3, active compounds read low 1 | locus YBL061C, strain skt5, active compounds read low 0.994 | locus YBR009C, strain hhf1, active compounds read low 0.971 | locus YBR021W, strain FUR4, active compounds read low 0.994 | locus YBR023C, strain chs3, active compounds read low 0.984 | locus YBR171W, strain sec66, active compounds read low 0.988 | locus YBR229C, strain ROT2, active compounds read low 0.958 | locus YBR231C, strain swc5, active compounds read low 0.993 | locus YBR279W, strain paf1, active compounds read low 0.994 | locus YCL011C, strain gbp2, active compounds read low 0.996 | locus YCL016C, strain dcc1, active compounds read low 0.997 | locus YCL029C, strain bik1, active compounds read low 0.97 | locus YCL061C, strain MRC1 (second series), active compounds read low 1.01 | locus YCL061C, strain MRC1, active compounds read low 1 | locus YCL069W, strain vba3, active compounds read low 0.997 | locus YCR088W, strain abp1, active compounds read low 0.999 | locus YDL005C, strain med2, active compounds read low 0.991 | locus YDL035C, strain GPR1, active compounds read low 0.976 | locus YDL040C, strain nat1, active compounds read low 0.985 | locus YDL074C, strain BRE1, active compounds read low 0.944 | locus YDL101C, strain DUN1, active compounds read low 0.964 | locus YDL134C, strain PPH21, active compounds read low 0.999 | locus YDL185W, strain tfp1, active compounds read low 0.971 | locus YDL192W, strain arf1, active compounds read low 0.966 | locus YDR001C, strain nth1, active compounds read low 0.993 | locus YDR069C, strain doa4, active compounds read low 1.02 | locus YDR101C, strain arx1, active compounds read low 0.98 | locus YDR137W, strain rgp1, active compounds read low 0.857 | locus YDR150W, strain NUM1, active compounds read low 0.983 and 1.02 | locus YDR159W, strain sac3, active compounds read low 0.977 | locus YDR162C, strain NBP2, active compounds read low 0.979 | locus YDR195W, strain ref2 1.01 | locus YDR297W, strain sur2, active compounds read low 0.991 | locus YDR318W, strain mcm21, active compounds read low 0.991 | locus YDR334W, strain swr1, active compounds read low 1 | locus YDR335W, strain msn5, active compounds read low 0.993 | locus YDR363W, strain ESC2, active compounds read low 0.994 | locus YDR388W, active compounds read low 0.977 | locus YDR392W, strain spt3, active compounds read low 0.904 | locus YDR502C, strain sam2, active compounds read low 0.943 | locus YEL003W, strain gim4, active compounds read low 0.999 | locus YEL037C, strain rad23, active compounds read low 0.995 | locus YEL061C, strain CIN8 (second series), active compounds read low 0.988 | locus YEL061C, strain CIN8, active compounds read low 0.979 | locus YER002W, strain NOP16, active compounds read low 0.997 | locus YER015W, strain faa2, active compounds read low 0.994 | locus YER016W, strain bim1, active compounds read low 0.991 | locus YER110C, active compounds read low 0.986 | locus YER111C, strain swi4, active compounds read low 0.978 | locus YER155C, strain BEM2 (second series), active compounds read low 0.991 | locus YER155C, strain BEM2, active compounds read low 1 | locus YER167W, strain BCK2, active compounds read low 1 | locus YFR010W, strain ubp6, active compounds read low 1 | locus YGL078C, strain dbp3, active compounds read low 0.978 | locus YGL086W, strain mad1, active compounds read low 0.969 | locus YGL167C, strain pmr1, active compounds read low 0.988 | locus YGL173C, strain kem1, active compounds read low 0.995 | locus YGL227W, strain vid30, active compounds read low 0.997 | locus YGL240W, strain doc1, active compounds read low 0.995 | locus YGL248W, strain PDE1, active compounds read low 0.946 | locus YGL253W, strain hxk2, active compounds read low 1.01 | locus YGR078C, strain PAC10, active compounds read low 0.96 and 1.02 | locus YGR135W, strain pre9, active compounds read low 1.02 | locus YGR229C, strain SMI1, active compounds read low 0.971 | locus YGR252W, strain gcn5, active compounds read low 0.92 | locus YHR013C, strain ard1, active compounds read low 0.967 | locus YHR027C, strain rpn1, active compounds read low 0.995 | locus YHR030C, strain SLT2, active compounds read low 0.995 and 1.02 | locus YHR079C, strain IRE1 (second series), active compounds read low 0.977 | locus YHR079C, strain IRE1, active compounds read low 1.04 | locus YHR094C, strain hxt1, active compounds read low 0.98 | locus YHR129C, strain ARP1, active compounds read low 0.987 | locus YHR142W, strain chs7, active compounds read low 0.991 | locus YHR200W, strain rpn10, active compounds read low 0.972 | locus YIL066C, strain RNR3, active compounds read low 0.964 | locus YIL073C, strain SPO22, active compounds read low 0.969 | locus YIL125W, strain kgd1, active compounds read low 0.98 | locus YIR030C, strain dcg1, active compounds read low 0.976 | locus YJL092W, strain hpr5, active compounds read low 0.997 | locus YJL095W, strain BCK1 (second series), active compounds read low 0.993 | locus YJL095W, strain BCK1, active compounds read low 0.956 and 1.04 | locus YJL115W, strain asf1, active compounds read low 0.999 | locus YJL129C, strain trk1, active compounds read low 0.979 | locus YJL134W, strain LCB3, active compounds read low 0.991 | locus YJL154C, strain vps35, active compounds read low 0.992 | locus YJL164C, strain tpk1, active compounds read low 0.992 | locus YJL166W, strain qcr8, active compounds read low 0.997 | locus YJL168C, strain set2, active compounds read low 0.98 | locus YJL187C, strain SWE1 (second series), active compounds read low 0.949 | locus YJL187C, strain SWE1, active compounds read low 0.996 | locus YJR043C, strain POL32, active compounds read low 0.911
